# Source: PubChem BioAssay
# HSV augment – enhancers of HSV replication in host cells, fold increase, host cell viability; maximum fold increase; 220,000 compounds, 0.005% hits; HSV replication augmentation in cells; in the data active means maximum fold increase above about 1.5; inconclusive means no clear call, values can overlap the other calls; tested in PC3 cells
# Measles CPE – compounds protecting cells from measles virus cytopathic effect, primary screen, measles RdRp inhibitor project, single point, MLSMR library, absorbance; 140,000 compounds, 1.5% hits; protection (pct of control), % at 4 µM; Measles virus-infected cells, CPE protection; in the data active means protection mostly above about 24%, no sharp cut-off; inactive means mostly below about 26%
# Arbovirus anti – antivirals against arbovirus infection, primary screen, cell-based, full library, 10K replicate subset; arbovirus infection cell-based antiviral screen; inhibition, % at 10 µM; 200,000 compounds, 0.37% hits; in the data active means inhibition above about 30%
# ROMK primary – ROMK potassium channel modulators, primary screen, cell-based, thallium flux, MLSMR library; 130,000 compounds, 2% hits; ATP-sensitive inward rectifier potassium channel 1 (Homo sapiens), P48048; Tet-inducible ROMK, thallium flux fluorescence; actives lie on both sides; AID 1918, 2009; B-score at 10 µM;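 active means signal ratio slope over the read window, or its plate-corrected B-score, at least 3 SD from the plate mean, either direction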;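 further: B-score of the F/F0 ratio slope over 7 to 12 s after thallium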
# Target sequence (P48048 whole entry, looked up): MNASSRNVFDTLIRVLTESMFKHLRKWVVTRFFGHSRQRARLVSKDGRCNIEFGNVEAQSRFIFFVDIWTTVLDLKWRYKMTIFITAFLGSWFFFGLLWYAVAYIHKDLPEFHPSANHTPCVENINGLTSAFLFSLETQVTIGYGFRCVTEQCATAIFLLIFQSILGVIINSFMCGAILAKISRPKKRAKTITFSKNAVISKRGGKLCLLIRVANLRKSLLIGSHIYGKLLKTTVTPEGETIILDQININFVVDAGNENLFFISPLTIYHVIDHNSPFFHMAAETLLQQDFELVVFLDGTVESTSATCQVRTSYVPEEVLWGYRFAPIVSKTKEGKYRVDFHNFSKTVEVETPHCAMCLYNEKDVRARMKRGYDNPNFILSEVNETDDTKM
# Cl transport mod – KCC2 cotransporter modulators, thallium flux, primary screen, cell-based, HEK293 KCC2, FluoZin-2 fluorescence, MLSMR | Solute carrier family 12 member 5 (Homo sapiens), Q9H2X9 | KCC2 cells, thallium flux FluoZin-2 fluorescence | B-score of Tl+ flux slope (higher = more flux/activation; lower = inhibition) at 10 µM | 190,000 compounds, 2.2% hits;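 active means thallium flux slope and its plate-corrected score both differing from the plate sample mean at a set confidence after two filtering rounds, in either direction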;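 further: slope of fluorescence scaled to starting intensity during 10 to 20 s after thallium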
# KCC2 secondary – KCC2 modulators in sodium-free buffer, confirmation, cell-based, HEK293 KCC2, thallium flux, secondary assay | shares compounds with Cl transport mod | FluoZin2 fluorescence; hits give high values | normalised thallium flux (F/F0 slope) at 10 µM | 3,700 compounds, 15% hits;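 active means thallium flux slope above the same plate's solvent-only control mean plus 3 SD; inconclusive means the two replicate wells disagree; inactive means no significant difference from solvent-only control wells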
# KCC2 bumet counter – thallium flux persisting under bumetanide in KCC2 cells, confirmation, counter-screen for KCC2 modulator project, cell-based, HEK293 KCC2, FluoZin2, secondary assay 3; shares compounds with Cl transport mod; 3,700 compounds, 49% hits; AID 1714, 2009; normalized thallium flux at 10 µM; HEK293-KCC2 + bumetanide/ouabain; hits give high values;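 active means thallium entry rate above the same plate's blocked-transporter control wells by more than 3 SD; inconclusive means the two repeat wells disagree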;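 further: raw slope of fluorescence over initial fluorescence between 10 and 20 s after thallium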
# KCC2 secondary2 – KCC2 modulators without ouabain present, confirmation, cell-based, HEK293 KCC2, thallium flux, FluoZin2, secondary assay 2; normalized thallium flux at 10 µM; 3,700 compounds, 23% hits; thallium flux FluoZin2 fluorescence; actives lie on both sides; F/F0 rise rate, 10–20 s post-thallium; shares compounds with Cl transport mod; AID 1715, 2009;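 active means thallium flux slope more than 3 SD above or below the plate's solvent-only control mean, mostly below; inconclusive means the two repeat wells disagreed; inactive means no significant shift from solvent-only controls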;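 further: raw slope with 0.1% DMSO as baseline and bumetanide as block control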
# HEK293 Tl flux – thallium flux modulation in parental HEK cells, confirmation, counter-screen for KCC2 modulator project, cell-based, counterscreen 1. 3,700 compounds, 46% hits. shares compounds with Cl transport mod. thallium flux rate (normalised fluorescence) at 10 µM. HEK293 parental cells, thallium flux FluoZin2, ouabain; baseline-ratio fluorescence slope, 10–20 s after thallium. AID 1716, 2009;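 active means thallium flux rate significantly above the same plate's solvent-only control wells, beyond their mean plus 3 SD; inconclusive means the two replicate wells gave conflicting results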
# KCC2 ouabain – KCC2 inhibitors and activators, ouabain retest, confirmation, HEK-KCC2 cells; shares compounds with Cl transport mod; HEK293-KCC2, thallium flux FluoZin2 fluorescence; bidirectional: low = inhibitor, high = activator; raw Tl+ flux slope (below DMSO = inhibition, above = activation) at 10 µM; 3,700 compounds, 48% hits;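 active means thallium flux slope beyond 3 SD from same-plate DMSO control mean in most replicates, usually higher, sometimes lower; inconclusive means repeat tests gave conflicting results; inactive means no significant difference from controls in most replicates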;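 further: slope of initial-normalized fluorescence between seconds 10 and 20 after thallium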
# HEK counter2 – native HEK Tl+ uptake effects, second counter-screen – HEK cells, counterscreen 2, counter-screen for KCC2 modulator project, confirmation; thallium flux slope at 10 µM; 3,700 compounds, 33% hits; HEK293 parental, thallium flux FluoZin-2 fluorescence slope; shares compounds with Cl transport mod;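 active means thallium flux slope above the same plate's solvent-control mean plus 3 SD in both duplicate wells; inconclusive means duplicate wells that disagreed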;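 further: run without ouabain in cells lacking the KCC2 cotransporter; slope of fluorescence scaled to its starting value between 10 and 20 s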
# * marks the source's active call; other numbers are inactive results; i = inactive; ? = inconclusive; . = no result shown. Rows were chosen to be rich in hits. Some 4% of all compounds tested hit in one or more screens of this group.
SMILES,HSV augment,Measles CPE,Arbovirus anti,ROMK primary,Cl transport mod,KCC2 secondary,KCC2 bumet counter,KCC2 secondary2,HEK293 Tl flux,KCC2 ouabain,HEK counter2
COc1ccc2occ(C(=O)c3cccs3)c2c1,i,12.1,2.7,-0.789,.,0.00668,0.00708*,0.0296,0.00739,0.0193,0.0111
COC(=O)CN1C(=O)N/C(=C/c2ccccc2OC)C1=O,i,.,9.4,0.44,-0.161,.,.,.,.,.,.
CCOc1cc(S(=O)(=O)NCc2ccccc2)ccc1F,i,6.8,-1.1,-1.06,.,?,0.00526,0.0241*,0.00746,?,0.011
CC(C)Cn1c(N)c(C(=O)CSc2cc(Cl)ccc2Cl)c(=O)n(C)c1=O,i,7.4,-9.6,-0.214,-0.911,.,.,.,.,.,.
Cc1onc(-c2ccccc2)c1C(=O)NNC(=S)NC(=O)/C=C/c1cccs1,i,13.6,-5.7,.,6.7*,0.00668,0.0266*,?,0.0156*,0.0298*,0.0183*
Cc1ccc(OCC(=O)NNC(=O)C(=O)N2CCCC2)c(C)c1,.,3.2,3.8,-0.283,4.32*,0.00541,0.0135*,0.0353,0.0132*,?,0.0148*
COc1cc(/C=N/Nc2nc(C)nc3c2cnn3-c2ccccc2)ccc1O,i,.,1.5,-0.16,0.151,.,.,.,.,.,.
Cc1ccc(NCC(=O)N/N=C\c2ccc[nH]2)cc1,i,.,.,.,0.954,.,.,.,.,.,.
CN(c1ccc(OCc2nnc(-c3ccccc3)o2)cc1)S(=O)(=O)c1ccccc1,i,2.8,4.8,-1.2,-4.17*,0.0171,?,0.0299,0.00573*,0.0144,0.00927
Cc1ccccc1NC(=S)N=Nc1c(O)n(C)c2ccc(S(=O)(=O)N3CCOCC3)cc12,i,7.3,0.0,0.0217,14.8*,0.0107,0.0695*,0.0353,0.0231*,?,?
CCOC(=O)C1(CC2CC2)CCN(Cc2ccc3cccc(F)c3n2)CC1,i,.,6.6,-0.76,-0.367,.,.,.,.,.,.
Cc1noc(C)c1COc1ccc(C(=O)OCC(=O)NC2CCCCC2C)cc1 (stereo unspecified),i,15.3,3.5,.,0.817,0.009,0.0055,0.0329,0.00796,0.0183,?
O=C1CNC(=S)N1CCc1ccc(O)c(O)c1,i,.,.,-1.19,0.0241,.,.,.,.,.,.
Cn1ncc(N=Cc2ccc([N+](=O)[O-])cc2)c1C(=O)Nc1ccccc1,i,.,-0.2,-1.05,1.72,.,.,.,.,.,.
S=c1[nH]nc(-c2ccc(Cl)cc2Cl)n1Cc1ccccc1,i,13.8,4.3,0.19,8.95*,0.00593,0.0388*,?,0.0206*,0.0335*,0.0231*
O=C(COC(=O)/C=C/c1ccc(S(=O)(=O)N2CCOCC2)cc1)NC1CCCCCCC1,i,.,4.8,-1.05,0.266,.,.,.,.,.,.
COc1ccc(-c2cc(C(F)(F)F)c3c(=O)n(-c4ccccc4)[nH]c3n2)cc1,i,9.5,-10.0,.,-5.21*,0.00721,0.00747,0.0302,0.00694,0.0179*,0.0106
